Measured values taken from PubChem BioAssay (Tox21).
Values joined by “and” are separate entries in the source; they are usually repeats but may differ in a detail not shown here. Equal values may be shown once. Inconclusive results are not listed. Where a call stands in place of a potency, no number is given. Where a structure was tested more than once in an assay, its records may differ in their call. Active and inactive are the calls of the source. Unless noted, calls follow the shape of the full dose curve.

Experiments:
[1] = Nuclear factor erythroid 2-related factor 2/antioxidant responsive element (Nrf2/ARE) small molecule agonists: qHTS cell viability counter screen in human keratinocytes (AID 1919968; active = well fitted curve in the direction sought with a large enough effect in the repeat runs; an effect the other way counts as inactive or inconclusive; also: nearly all actives have a fitted effect of over 55% in size)
Procedure, shortened: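 Stably transfected HaCaT (KeratinoSens), 1,500/well. Test agents in DMSO were applied for 23 h, 37 C/5% CO2. CellTiter-Fluor was incubated 1 h before the fluorescence read.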

[2] = molecular target: KiSS-1 receptor (Homo sapiens) (UniProt Q969F8); experiment: Human kisspeptin (KISS1R) small molecule agonists, calcium flux assay in KISS1R-HEK293 cells (AID 1920064; active = well fitted curve in the direction sought with a large enough effect in the repeat runs; an effect the other way counts as inactive or inconclusive)
Procedure, shortened: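 After overnight (18 h) culture at 37 C/5% CO2, human KISS1R-HEK293 cells received calcium dye for 1 h, then test compound; emission at 540 nm (excitation 480 nm) was tracked for 3 min.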

[3] = G protein-coupled receptor (GPCR) small molecule agonists, calcium flux assay: HEK293 wild type cell line counter screen (AID 1920065)
Procedure, shortened: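 Following 18 h incubation at 37 C/5% CO2, plates got calcium dye for 1 h; compounds, ATP or DMSO were then pinned in and fluorescence followed kinetically (480/540 nm).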

[4] = p53 small molecule agonists, cell-based qHTS assay with human liver microsomes (AID 1963577); also: potency is read from the fitted curve at half-maximal effect
Procedure, shortened: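 Fluorescence of the beta-lactamase reporter in p53RE-bla cells, detected with LiveBLAzer substrate (2 h, room temperature, dark), served as the read-out after 16 h compound exposure at 37 C with human liver microsomes and NADPH, each 0.5 mg/mL final.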

[5] = p53 small molecule agonists, cell-based qHTS assay with rat liver microsomes (AID 1963578); also: potency is read from the fitted curve at half-maximal effect
Procedure, shortened: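 Cells carrying a p53 response element–beta-lactamase reporter were plated and rested 5 h, then dosed with compound in DMSO plus rat liver microsomes and NADPH, each at 0.5 mg/mL final. After 16 h at 37 C, LiveBLAzer substrate was added for 2 h.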

[6] = p53 small molecule agonists, cell-based qHTS assay with human liver microsomes: qHTS cell viability counter screen (AID 1963579); also: nearly all actives have a fitted effect of over 45% in size
Procedure, shortened: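 Cytotoxicity counter screen: p53RE-bla, 4,000 cells/well; 5 h settle, 37 C/5% CO2; cpd + HLM 0.5 mg/mL + NADPH 0.5 mg/mL (final); 16 h, 37 C; CellTiter-Glo, 30 min RT, luminescence.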

[7] = p53 small molecule agonists, cell-based qHTS assay with rat liver microsomes: qHTS cell viability counter screen (AID 1963580); also: nearly all actives have a fitted effect of over 45% in size
Procedure, shortened: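 Cytotoxicity counter screen: intracellular ATP read by CellTiter-Glo luminescence in the p53 reporter wells. HCT-116 p53RE-bla cells were treated for 16 h at 37 C alongside rat liver microsomes and NADPH, each 0.5 mg/mL final.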

[8] = p53 small molecule agonists, cell-based qHTS assay: qHTS cell viability counter screen (AID 1963581); also: nearly all actives have a fitted effect of over 45% in size
Procedure, shortened: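 qHTS counter screen: 16 h compound exposure at 37 C of p53RE-bla HCT-116 cells (4,000 per well, seeded 5 h prior), cell viability by ATP luminescence.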

[9] = p53 small molecule agonists, cell-based qHTS assay (AID 1963582; active = well fitted activation curve with a large enough effect in the signal ratio in the repeat runs, not every such curve was filed as active; the % refers to the signal ratio)
Procedure, shortened: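 Measured: fluorescence from cleaved LiveBLAzer substrate. System: p53RE-bla cells, 16 h compound treatment at 37 C, 2 h substrate step at room temperature.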

[10] = molecular target: 5-hydroxytryptamine receptor 2A (Homo sapiens) (UniProt P28223); experiment: 5-hydroxytryptamine receptor 2A (HTR2A) small molecule antagonists, cell-based qHTS assay (AID 1963586); also: nearly all actives have a fitted effect of over 45% in size
Procedure, shortened: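 CHO cells stably expressing human HTR2A were plated for 18 h at 37 C, then loaded with calcium dye for 1 h. Compounds were preincubated 5 min at room temperature before DOI (4 nM solution) was added. Kinetic fluorescence was read for 3 min.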

[11] = molecular target: 5-hydroxytryptamine receptor 2A (Homo sapiens) (UniProt P28223); experiment: 5-hydroxytryptamine receptor 2A (HTR2A) small molecule agonists, cell-based qHTS assay (AID 1963587); also: nearly all actives have a fitted effect of over 30% in size
Procedure, shortened: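 Kinetic calcium-flux fluorescence (2 min, 1 sec intervals) after compound addition in agonist mode. HTR2A-CHO cells were cultured 18 h, then dye-loaded 1 h at 37 C.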

[12] = molecular target: Muscarinic acetylcholine receptor M1 (Homo sapiens) (UniProt P11229); experiment: Cholinergic receptor muscarinic 1 (CHRM1) small molecule antagonists, cell-based qHTS assay (AID 1963588); also: nearly all actives have a fitted effect of over 40% in size; also: potency is read from the fitted curve at half-maximal effect
Procedure, shortened: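 Compounds were tested at 15 concentrations in three independent runs. Dye-loaded CHRM1-CHO cells were exposed 5 min at room temperature before stimulation by acetylcholine added at 50nM. Intracellular calcium was read kinetically on FDSS for 3 min.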

[13] = molecular target: Muscarinic acetylcholine receptor M1 (Homo sapiens) (UniProt P11229); experiment: Cholinergic receptor muscarinic 1 (CHRM1) small molecule agonists, cell-based qHTS assay (AID 1963589); also: nearly all actives have a fitted effect of over 35% in size
Procedure, shortened: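 Kinetic fluorescence (1 s intervals) of calcium-sensitive dye in human M1 CHO cells after compound addition; cells pre-incubated 18 h at 37 C/5% CO2 and dye-loaded 1 h.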

[14] = cAMP Responsive Elements (CRE) small molecule agonists, cell-based qHTS assay (AID 1963590)
Procedure, shortened: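 Test agents in DMSO were incubated 3 h at 37 C/5% CO2 with CRE-bla HEK 293T cells seeded 18 h earlier; LiveBLAzer B/G FRET substrate was added and read after 2 h at room temperature.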

[15] = cAMP Responsive Elements (CRE) small molecule antagonists, cell-based qHTS assay (AID 1963591; active = well fitted inhibition curve with a large enough effect in the signal ratio in the repeat runs, not every such curve was filed as active; the % refers to the signal ratio)
Procedure, shortened: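 Reporter line CRE-bla HEK 293T in dialyzed-FBS DMEM; cells preincubated 18 h, treated 3 h with compound plus NKH477 (0.25 uM final); LiveBLAzer FRET, 2 h RT.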

[16] = molecular target: Beta-2 adrenergic receptor (Homo sapiens) (UniProt P07550); experiment: Adrenergic beta2 receptor (ADRB2) small molecule antagonists, cell-based qHTS assay (AID 1963592); also: series mostly up to about 92 µM; nearly all actives have a fitted effect of over 50% in size
Procedure, shortened: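 Assay format: CHO-ADRB2 cells, 18-20hr seeding at 37C/5% CO2, then compound plus 1nM isoproterenol agonist mix for 0.5hr RT. Homogeneous time-resolved fluorescence cAMP detection after 1hr, expressed as 665/615 nm ratio.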

[17] = molecular target: D(2) dopamine receptor (Homo sapiens) (UniProt P14416); experiment: Dopamine D2 receptor (DRD2) small molecule agonists, cell-based qHTS assay (AID 1963594); also: nearly all actives have a fitted effect of over 35% in size
Procedure, shortened: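 cAMP accumulation in DRD2-HEK293 cells measured by HTRF after 1 h detection; compounds added 10 min before NKH477 (200nM […]) forskolin-analogue stimulation, 30 min at room temperature, with Ro20-1724 present at 0.1 mM final.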

[18] = molecular target: D(2) dopamine receptor (Homo sapiens) (UniProt P14416); experiment: Dopamine D2 receptor (DRD2) small molecule antagonists, cell-based qHTS assay (AID 1963595; active = well fitted inhibition curve with a large enough effect in the signal ratio in the repeat runs, with a control signal flat; the % refers to the signal ratio)
Procedure, shortened: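 HEK293 cells stably expressing DRD2, preincubated with 0.1 mM Ro20-1724 and compounds 10 min, were stimulated with 200 nM NKH477 plus 12 nM quinpirole for 30 min at room temperature; cAMP measured by HTRF (665/620 nm).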

[19] = Nuclear factor erythroid 2-related factor 2/antioxidant responsive element (Nrf2/ARE) small molecule agonists: luciferase reporter gene qHTS assay in human keratinocytes (AID 1919969); also: potency is read from the fitted curve at half-maximal effect; nearly all actives have a fitted effect of over 35% in size
[20] = molecular target: Beta-2 adrenergic receptor (Homo sapiens) (UniProt P07550); experiment: Adrenergic beta2 receptor (ADRB2) small molecule agonists, cell-based qHTS assay (AID 1963593);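 also: CHO cells stably overexpressing human ADRB2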
Procedure, shortened: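 CHO cells stably over-expressing ADRB2 were plated overnight at 37C, then dosed with compounds plus a stimulation mix containing 100uM IBMX and 25uM Ro-20-1724 for 0.5hr at room temperature. cAMP was measured by HTRF competition, 1hr.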

5-hydroxytryptamine receptor 2A (Homo sapiens), sequence (P28223 whole entry, looked up): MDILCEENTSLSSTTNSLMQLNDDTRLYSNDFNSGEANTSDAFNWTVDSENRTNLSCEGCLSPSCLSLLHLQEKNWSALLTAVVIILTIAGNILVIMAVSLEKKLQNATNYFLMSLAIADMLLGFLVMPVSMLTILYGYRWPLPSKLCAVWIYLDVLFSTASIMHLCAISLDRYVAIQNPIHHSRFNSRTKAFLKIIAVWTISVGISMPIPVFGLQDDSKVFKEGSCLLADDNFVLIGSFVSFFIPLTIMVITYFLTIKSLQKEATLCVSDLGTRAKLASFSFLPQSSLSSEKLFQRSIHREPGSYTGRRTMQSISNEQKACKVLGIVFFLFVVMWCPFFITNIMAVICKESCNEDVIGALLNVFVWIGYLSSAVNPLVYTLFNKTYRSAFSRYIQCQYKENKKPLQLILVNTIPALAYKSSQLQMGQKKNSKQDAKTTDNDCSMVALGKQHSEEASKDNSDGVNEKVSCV
Muscarinic acetylcholine receptor M1 (Homo sapiens), sequence (P11229 whole entry, looked up): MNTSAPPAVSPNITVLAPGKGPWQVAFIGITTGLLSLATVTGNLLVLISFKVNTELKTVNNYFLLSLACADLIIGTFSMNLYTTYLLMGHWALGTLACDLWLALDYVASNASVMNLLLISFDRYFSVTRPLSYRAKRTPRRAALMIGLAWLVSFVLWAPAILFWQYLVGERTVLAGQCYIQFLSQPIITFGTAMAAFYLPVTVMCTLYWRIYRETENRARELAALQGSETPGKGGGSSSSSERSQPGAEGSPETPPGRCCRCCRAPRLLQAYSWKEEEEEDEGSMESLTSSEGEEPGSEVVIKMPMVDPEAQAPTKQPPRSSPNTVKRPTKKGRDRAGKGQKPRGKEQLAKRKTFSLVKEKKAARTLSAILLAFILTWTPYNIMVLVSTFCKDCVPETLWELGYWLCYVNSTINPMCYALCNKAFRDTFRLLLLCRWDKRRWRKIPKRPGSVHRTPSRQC
KiSS-1 receptor (Homo sapiens), sequence (Q969F8 whole entry, looked up): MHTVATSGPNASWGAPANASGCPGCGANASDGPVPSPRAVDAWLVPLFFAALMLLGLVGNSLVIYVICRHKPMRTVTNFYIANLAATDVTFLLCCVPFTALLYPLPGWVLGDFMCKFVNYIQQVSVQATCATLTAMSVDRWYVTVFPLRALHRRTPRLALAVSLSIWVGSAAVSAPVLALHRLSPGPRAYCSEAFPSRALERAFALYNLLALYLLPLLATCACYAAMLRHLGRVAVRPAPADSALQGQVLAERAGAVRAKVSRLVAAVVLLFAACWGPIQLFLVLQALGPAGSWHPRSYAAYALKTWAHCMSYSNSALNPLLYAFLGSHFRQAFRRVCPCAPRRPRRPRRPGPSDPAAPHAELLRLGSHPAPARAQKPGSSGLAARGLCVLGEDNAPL
Beta-2 adrenergic receptor (Homo sapiens), sequence (P07550 whole entry, looked up): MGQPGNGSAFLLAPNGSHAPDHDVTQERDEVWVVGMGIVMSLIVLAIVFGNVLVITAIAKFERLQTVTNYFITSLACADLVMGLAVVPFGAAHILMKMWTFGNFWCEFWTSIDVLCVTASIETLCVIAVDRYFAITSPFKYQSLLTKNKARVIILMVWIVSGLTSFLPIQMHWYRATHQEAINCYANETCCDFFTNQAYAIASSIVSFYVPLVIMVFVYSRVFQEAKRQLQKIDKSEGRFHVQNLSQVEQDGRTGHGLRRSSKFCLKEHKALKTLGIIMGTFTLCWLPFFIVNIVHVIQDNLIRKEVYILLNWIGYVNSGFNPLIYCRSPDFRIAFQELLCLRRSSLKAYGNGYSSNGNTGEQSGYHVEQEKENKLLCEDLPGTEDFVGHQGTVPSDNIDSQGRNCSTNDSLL
D(2) dopamine receptor (Homo sapiens), sequence (P14416 whole entry, looked up): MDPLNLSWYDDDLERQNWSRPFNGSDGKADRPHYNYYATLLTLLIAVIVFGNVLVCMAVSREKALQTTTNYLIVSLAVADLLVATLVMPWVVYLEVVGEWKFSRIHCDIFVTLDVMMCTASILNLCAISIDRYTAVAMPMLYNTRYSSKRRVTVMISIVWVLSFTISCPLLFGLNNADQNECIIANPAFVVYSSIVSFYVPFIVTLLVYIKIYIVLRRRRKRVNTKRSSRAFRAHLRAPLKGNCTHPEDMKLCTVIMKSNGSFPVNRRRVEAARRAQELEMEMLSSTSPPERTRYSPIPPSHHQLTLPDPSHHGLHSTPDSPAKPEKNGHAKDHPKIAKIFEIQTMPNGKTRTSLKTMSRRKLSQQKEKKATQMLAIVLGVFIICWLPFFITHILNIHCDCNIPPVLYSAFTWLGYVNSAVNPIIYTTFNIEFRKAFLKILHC

Structure (SMILES)	Potency [1]	Potency [2]	Potency [3]	Potency [4]	Potency [5]	Potency [6]	Potency [7]	Potency [8]	Potency [9]	Potency [10]	Potency [11]	Potency [12]	Potency [13]	Potency [14]	Potency [15]	Potency [16]	Potency [17]	Potency [18]	Potency [19]	Potency [20]
C/C=C/CO	inactive	inactive	inactive	inactive	inactive	inactive	inactive	inactive	inactive	inactive	inactive	inactive	inactive	inactive	inactive	inactive	inactive	inactive		
Nc1c2ccccc2nc2ccccc12	inactive		inactive	11.3 µM (active) and 19.9 µM (active)	40.3 µM (active)	inactive		inactive			inactive	14.7 µM (active) and inactive	inactive			inactive	inactive	inactive	6.03 µM (active) and 6.68 µM (active)	
CCOC(=S)SSC(=S)OCC	inactive	inactive	inactive	inactive	inactive	inactive	inactive	inactive	inactive	inactive	inactive	inactive	inactive	inactive	inactive	inactive	inactive	inactive		inactive
O=C(O)c1ccccc1-n1cc(C(=O)O)c(=O)c2cc(Nc3c(F)cc(F)cc3Cl)c(Cl)cc21	inactive	inactive	inactive	inactive	inactive	inactive	inactive	inactive	inactive	inactive		inactive	inactive	inactive	inactive	inactive				inactive
C=C(C)C(=O)OCCC[Si](Cl)(Cl)Cl	inactive	inactive	inactive	inactive	inactive	inactive	inactive	inactive	inactive	inactive	inactive	inactive	inactive	inactive	inactive	inactive	inactive			inactive
CO[Si](CCCNCCNCCN)(OC)OC	inactive	inactive	inactive	inactive	inactive	inactive	inactive	inactive	inactive	inactive	inactive	inactive	inactive	inactive	inactive	inactive	inactive	inactive		
O=Cc1ccc(Cl)c(Cl)c1	inactive	inactive	inactive	inactive	inactive	inactive	inactive	inactive	inactive	inactive	inactive	inactive	inactive	inactive	inactive		inactive	inactive		inactive
